Reference: the supplement of paper PMC4206467

tested on: Perkinsus marinus PRA240; experiment: ATP content (proliferation) relative to DMSO control; higher = more parasite growth (less inhibition); settings: 20 µM; 4 days
Protocol: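 Perkinsus marinus PRA240 trophozoites (2-5x10^6 cells/ml, 100 µl, 96-well) were exposed once to MMV Malaria Box compounds at 20 µM (0.1% DMSO) in triplicate. ATP content (ATPlite bioluminescence) was read at day 4 post-exposure and normalised to DMSO + cells control wells (100% activity). Compounds were identified by joining plate and well to the Malaria Box list.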

| Compound | ATP content [%] |
| --- | --- |
| CCC(O)c1ccc(Br)cc1NC(=O)c1cccc(Cl)c1 (configuration not stated) | 127 |
| Cc1[nH]c(-c2ccc(F)cc2)cc1C(=O)NC1CCN(Cc2ccccc2)CC1 | 108 |
| CCOC(=O)C1(Cc2ccccc2)CCN(Cc2cccc(OC)c2O)CC1 | 143 |
| Cc1cc(N2CCN(C3CCCC3)CC2)n2c(nc3ccccc32)c1C#N | 161 |
| Cc1ccccc1OCCSc1nc2ccc(NC(=O)c3ccccc3)cc2s1 | 50.6 |
| CCOC(=O)C1=C(C)N=c2sc(=Cc3ccccc3O)c(=O)n2C1c1ccc(OC)c2ccccc12 (configuration not stated) | 196 |
| CCCCc1ccc(NS(=O)(=O)c2cc3c4c(c2)CCN4C(=O)CC3)cc1 | 115 |
| CCOc1ccc(CCNC(=O)c2cccs2)cc1OCC | 67.6 |
| COc1cc(C(=O)Nc2nc3c(cc4c5c(cccc53)CC4)s2)cc(OC)c1OC | 89.8 |
| O=C(CCl)NCCOc1ccc(Cl)cc1Cl | 99.9 |
| N=c1n(CCN2CCCCC2)c2ccccc2n1CC(O)c1cccc(Br)c1 (configuration not stated) | 116 |
| COc1cc(-c2nc(-c3ccccc3)c(-c3ccccc3)[nH]2)cc(OC)c1O | 61.1 |
| O=C(NC1CCN(Cc2ccccc2)CC1)c1cc(C(=O)NC2CCN(Cc3ccccc3)CC2)cc(C(=O)NC2CCN(Cc3ccccc3)CC2)c1 | 90.4 |
| COCCN(C(=O)Cc1cccs1)C(C(=O)NCc1ccc(OC)cc1)c1ccc(C(C)C)cc1 (configuration not stated) | 37.2 |
| Cc1ccc2cc3c(N)c4c(C)ccc(C)c4nc3nc2c1 | 142 |
| CCN(CC)CCn1c(=N)n(CC(O)c2ccc(Cl)c(Cl)c2)c2ccccc21 (configuration not stated) | 110 |
| COc1ccc(C2c3ccc4ccccc4c3Oc3ncn(CCCN(C)C)c(=N)c32)cc1 (configuration not stated) | 202 |
| COc1cc2c3cc1Oc1c(OC)c(OC)cc4c1C(Cc1ccc(O)c(c1)Oc1ccc(cc1)CC3N(C)CC2)N(C)CC4 (configuration not stated) | 144 |
| COc1ccccc1N1C(=N)SC(=Cc2ccc(OCc3ccccc3F)cc2)C1=O | 57.5 |

| Compound | ATP content [%] |
| --- | --- |
| Cc1sc(NC(=O)c2ccco2)c(C(c2cccnc2)N2CCC(Cc3ccccc3)CC2)c1C (configuration not stated) | 48.5 |
| COc1ccc(N2CCN(C(CNC(=O)CC(C)(C)C)c3ccc4c(c3)OCO4)CC2)cc1 (configuration not stated) | 211 |
| COc1ccc2nc(C)cc(Nc3ccccc3O)c2c1 | 163 |
| Cc1ccc(Cl)cc1N1CCN(CCCNC(=O)C2CCN(c3nc4ccccc4[nH]3)CC2)CC1 | 87.1 |
| COc1ccc2c(c1)C1(Nc3ccccc3-c3nc4ccccc4n31)C(=O)N2 (configuration not stated) | 113 |
| CC(C)(C)c1ccc(C(=O)Nc2c3c(nn2-c2cccc(Cl)c2)CSC3)cc1 | 147 |
| CN(C)c1ccc(N=Cc2ccc(N3CCOCC3)cc2)cc1 | 108 |
| CCN(CC)c1ccc(NC(=O)c2cccs2)cc1 | 64 |
| Oc1ccc2ccccc2c1CNc1nc2ccccc2[nH]1 | 65.9 |
| CC(C)(C)c1ccc2c(c1)CN(Cc1ccc(Cl)cc1)CO2 | 107 |
| O=C1c2ccccc2-c2nnc(-c3ccc(Br)cc3)cc21 | 67.7 |
| CN1C=C(c2ccc3ccccc3n2)C(c2c[nH]c3ccccc23)c2ccccc21 (configuration not stated) | 108 |
| Cc1cc(Nc2cccc(F)c2)nc(NCc2ccccc2)n1 | 94.7 |
| Cc1ccccc1OCCSc1nc2ccc(NC(=O)c3cccs3)cc2s1 | 30.1 |
| COc1cc(SC)ccc1C(=O)N1CCCC(C)C1 (configuration not stated) | 134 |
| CCC(=O)Nc1nnc(Cc2ccc(OC)c(OC)c2)s1 | 103 |
| CCCCCCC(O)(c1ccc(F)cc1)C(CN1CCOCC1)c1ccccc1 (configuration not stated) | 127 |
| CC(C)(C)c1ccc(C(=O)Nc2nc3ccccc3s2)cc1 | 57 |
